Only some compounds are listed: those with a hit (about 10% of all), similar ones and a draw of the others.
KB-3-1 tox: kills parental KB-3-1 adenocarcinoma cells. KB-3-1 viability, CellTiter-Glo ATP luminescence, 72 h. Potency, µM (doses to about 46.1 µM), usual class: cytotoxic. actives 1.4% (n = 400,000). AID 1347075; further: nearly all actives have a fitted effect of over 60% in size
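72 h, 37 °C compound treatment of KB-3-1 parental cells; CellTiter-Glo added, 10 min, luminescence read. Data corrected against DMSO-only plates and normalized before curve fitting.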
KB-V1 cytotox: KB-V1 MDR subline cytotoxicity | KB-V1 MDR cells viability, CellTiter-Glo, 72 h | Potency, µM (highest dose often 46.1 µM), most hits filed as cytotoxic | actives 3.4% (n = 400,000); further: nearly all actives have a fitted effect of over 60% in size
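Drug-selected KB-V1 cells, grown in DMEM lacking phenol red with 10% FBS, receive compound titrations; after three days at 37 degrees C, surviving cell ATP is quantified by CellTiter-Glo luminescence and responses normalized and curve-fitted.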
VP16 counter: inhibits Gal4-VP16 luciferase reporter, ROR gamma counter-screen | Drosophila S2 Gal4-VP16 UAS-luciferase, luminescence, 20 h | AID 2546 | actives 3.5% (n = 310,000) | Potency, µM (series often up to 53.6 µM), actives largely listed as inhibitors;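 further: Gal4-VP16 expression switched on by copper sulfate through the metallothionein promoter; nearly all actives have a fitted effect of over 50% in size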
SW480 rerep: inducers of DNA re-replication in SW480 colon cancer cells | AID 624297 | SW480 DNA re-replication, Hoechst DNA content imaging, 48 h | Potency, µM (doses to about 46.1 µM), usual class: activators | actives 1.8% (n = 340,000); further: nearly all actives have a fitted effect of over 55% in size
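Per well, 250 cells were exposed to pinned compound for 48 hr. Nuclear DNA was visualised with Hoechst (40 min, 37 C) and total object intensity recorded by fluorescence scanning.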
RORg inh: ROR gamma (mouse) transcription inhibition | P51450 | Drosophila S2 Gal4-RORgamma UAS-luciferase reporter, 20 h | Potency, µM (series often up to 53.6 µM), actives largely listed as inhibitors | actives 5.4% (n = 310,000) | AID 2551; further: nearly all actives have a fitted effect of over 60% in size
Target sequence (P51450 whole entry, looked up, the tested form may be a part): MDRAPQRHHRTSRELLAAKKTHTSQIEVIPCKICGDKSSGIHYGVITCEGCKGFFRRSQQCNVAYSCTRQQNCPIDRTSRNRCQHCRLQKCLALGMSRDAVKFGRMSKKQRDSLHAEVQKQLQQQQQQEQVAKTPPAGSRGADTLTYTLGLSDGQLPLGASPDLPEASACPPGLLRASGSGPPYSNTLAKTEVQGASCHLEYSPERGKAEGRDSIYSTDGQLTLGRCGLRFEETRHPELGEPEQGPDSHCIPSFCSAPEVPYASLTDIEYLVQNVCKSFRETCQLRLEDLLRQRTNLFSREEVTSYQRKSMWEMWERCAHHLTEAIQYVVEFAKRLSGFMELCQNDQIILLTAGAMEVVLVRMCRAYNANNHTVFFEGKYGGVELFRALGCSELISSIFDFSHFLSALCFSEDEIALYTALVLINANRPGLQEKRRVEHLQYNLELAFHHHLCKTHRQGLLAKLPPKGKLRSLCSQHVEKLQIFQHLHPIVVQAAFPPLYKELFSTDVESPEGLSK
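A Gal4/UAS one-hybrid system in insect cells: metallothionein-promoter Gal4–ROR gamma fusion plus Photinus luciferase reporter. Copper sulfate 700 uM final, 20 hr ambient incubation, luminescent detection after 10 min with reagent.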
MCF10A rereplic: DNA re-replication induction in MCF 10a cells | AID 624296 | Potency, µM (highest dose often 46.1 µM), hits mostly activators | actives 2.9% (n = 350,000) | MCF 10A DNA re-replication, Hoechst nuclear intensity, 48 h; further: nearly all actives have a fitted effect of over 50% in size
Large screens that a line does not name were inactive. The call rests on the fitted dose curve; in most records, active means well fitted curve in the direction sought with a large enough effect; inconclusive means small, poorly fitted or top-dose-only effect, or another doubt; inactive means no such curve, though single readings can be large; an effect the other way counts as inactive or inconclusive.

Cc1cccc(N2CCN(C(=O)N3CCOCC3)CC2)c1C	KB-3-1 tox 21µM, KB-V1 cytotox inconclusive, SW480 rerep 16µM, MCF10A rereplic inconclusive
O=c1[nH]c(CSc2nc3ccccc3[nH]2)nc2c1cnn2-c1ccccc1	KB-V1 cytotox 10µM, VP16 counter inconclusive, RORg inh inconclusive, MCF10A rereplic inconclusive
CC(Cc1cccs1)NC(=S)Nc1ccccc1 (centres undefined)	VP16 counter 7.1µM, RORg inh 4.5µM, MCF10A rereplic inconclusive
CN(C)c1ccc(/C=C/c2nccc3ccccc23)cc1	none (no result: VP16 counter, SW480 rerep, RORg inh, MCF10A rereplic)
CN(Cc1ccccc1)CC(O)COc1ccc(CNCCc2ccncc2)cc1 (centres undefined)	KB-V1 cytotox inconclusive, SW480 rerep 18µM, MCF10A rereplic inconclusive
O=c1c2ccccc2nnn1CSc1nc2ccccc2c(=O)n1Cc1ccco1	VP16 counter inconclusive, RORg inh 2.5µM, MCF10A rereplic inconclusive
CC(=O)c1cn(CCOc2cc(C)ccc2C)c2ccccc12	KB-3-1 tox inconclusive, KB-V1 cytotox 2.1µM, VP16 counter 4µM, RORg inh inconclusive
CCOc1ccc(/C=N/NC(=O)C(=O)NCc2ccco2)cc1	none
Cc1ccc(Cl)cc1N1CCN(c2nc3ccccc3c3nc(-c4cccnc4)nn23)CC1	KB-V1 cytotox inconclusive (no result: VP16 counter, SW480 rerep, RORg inh, MCF10A rereplic)
COc1ccccc1OCCSc1nc(N)cc(N)n1	none
Cc1cccc(C)c1NCc1n[nH]c(=S)n1-c1ccccc1	VP16 counter inconclusive, RORg inh 2µM
O=C(CSc1nc2ncccc2o1)Nc1ccc(Cl)cc1F	none (no result: VP16 counter, SW480 rerep, RORg inh, MCF10A rereplic)
O=C(Cn1cc([N+](=O)[O-])nc1[N+](=O)[O-])N1CCN(c2ccccc2)CC1	VP16 counter inconclusive, SW480 rerep inconclusive, RORg inh 5.6µM
Cc1cc(OCCCCNC(C)C)cc(C(C)C)c1	KB-V1 cytotox 21µM, SW480 rerep inconclusive, MCF10A rereplic inconclusive
Cc1cc(C)c2c(=O)nc(SCc3ccccc3C)n(C3CC3)c2n1	none (no result: VP16 counter, SW480 rerep, RORg inh, MCF10A rereplic)
COc1ccc2[nH]c3nc(SCC(=O)Nc4cccc(NC(C)=O)c4)nnc3c2c1	KB-V1 cytotox inconclusive, MCF10A rereplic 20.6µM
C=CCN1C(c2ccc(Br)cc2)=CS/C1=C(/C#N)c1nnc(N2CCOCC2)n1-c1ccccc1	KB-V1 cytotox inconclusive, SW480 rerep inconclusive
CC(C)CNC(=S)NNC(=O)c1csc2ccccc12	KB-V1 cytotox 15µM
COc1ccc(-c2nc(-c3ccccn3)no2)cc1	KB-3-1 tox inconclusive, VP16 counter 0.316µM, RORg inh 0.562µM
O=C(NC1=NCCS1)c1cccc(S(=O)(=O)N2CCc3ccccc32)c1	KB-V1 cytotox inconclusive, SW480 rerep inconclusive, RORg inh inconclusive
COc1cccc(Cn2c(C(C)n3c(-c4cnccn4)nc4ccccc43)nc3ccccc32)c1 (centres undefined)	KB-3-1 tox inconclusive, KB-V1 cytotox 16µM (no result: VP16 counter, SW480 rerep, RORg inh, MCF10A rereplic)
O=c1[nH]c(CSc2nnc(COc3ccccc3)n2-c2ccccc2)nc2ccccc12	VP16 counter inconclusive, RORg inh 13µM
CCCCCCCCN1C(=O)[C@H](CC(=O)NCCCC)C[C@@]2(C(=O)OC)CCCCC=C12	KB-V1 cytotox inconclusive (no result: VP16 counter, SW480 rerep, RORg inh, MCF10A rereplic)
COc1ccc(CNC(=S)Nc2ccc(F)c(Cl)c2)cc1OC	KB-V1 cytotox inconclusive, RORg inh 11.2µM
CCOC(=O)c1c(-c2ccccc2)csc1NC(=S)NC	VP16 counter 1µM, SW480 rerep inconclusive, RORg inh inconclusive, MCF10A rereplic 18µM
O=C(Nc1cccc(F)c1)N1CCc2nc(NCc3cccc(Oc4ccccc4)c3)ncc2C1	KB-3-1 tox inconclusive, KB-V1 cytotox 18µM (no result: VP16 counter, SW480 rerep, RORg inh, MCF10A rereplic)
COC(=O)[C@@]1(Cc2ccccc2)[C@H]2c3cc(C(=O)N4CCCC4)n(Cc4ccc(O)c(OC)c4)c3C[C@H]2CN1C(=O)c1ccccc1	none (no result: KB-3-1 tox, KB-V1 cytotox, SW480 rerep, MCF10A rereplic)
O=C(Nc1sc2c(c1C(=O)c1ccccc1)CCCC2)c1cccnc1	none
Cc1ccc(/C=N/NC(=O)c2ccc(-n3cccc3)cc2)o1	VP16 counter inconclusive, RORg inh 18µM
CC(C)c1ccc(-c2nnn(CCC(=O)O)n2)cc1	VP16 counter inconclusive, RORg inh 0.398µM
CC1=NN(C(=O)Cc2ccccc2)C(O)(c2ccccc2)C1 (centres undefined)	KB-3-1 tox inconclusive, SW480 rerep inconclusive, MCF10A rereplic inconclusive
CCNC(=S)N(CCc1c(C)[nH]c2ccc(Cl)cc12)Cc1ccco1	KB-3-1 tox 23µM, VP16 counter inconclusive, SW480 rerep 18µM, RORg inh inconclusive, MCF10A rereplic inconclusive
C=CCn1c(-c2ccccc2)n[nH]c1=S	RORg inh inconclusive
CCc1ccc(CNC(=O)C2CCN(C(=O)c3ccc(-n4ccc5ccccc54)s3)CC2)cc1	none (no result: VP16 counter, SW480 rerep, RORg inh, MCF10A rereplic)
Cc1cc(C)c2c(N)c(C(=O)Nc3ccc(C)c(C)c3)sc2n1	SW480 rerep inconclusive, RORg inh inconclusive, MCF10A rereplic inconclusive
N#Cc1cccc(C=C(C(=O)c2ccccc2)c2ccccc2)c1	none (no result: KB-3-1 tox, VP16 counter, SW480 rerep, RORg inh, MCF10A rereplic)
CCOC(=O)N1CCN(C(=S)Nc2ccc(C)c(C)c2)CC1	RORg inh inconclusive
Cc1cccc(NC(=O)c2cc(NC(=O)c3ccco3)ccc2N2CCCCC2)c1	MCF10A rereplic 11.6µM
CC1S/C(=N/N=C/c2cccc([N+](=O)[O-])c2)NC1=O (centres undefined)	none
CCc1nn(-c2ccccc2)c2c1-c1cc(OC)c(OC)cc1C1(N2)C(=O)Nc2ccccc21 (centres undefined)	KB-V1 cytotox inconclusive, SW480 rerep inconclusive, MCF10A rereplic 21µM
Cc1nc2ccccc2nc1/C=C/c1ccc(N(C)C)cc1	KB-3-1 tox 5.2µM, KB-V1 cytotox inconclusive (no result: VP16 counter, SW480 rerep, RORg inh, MCF10A rereplic)
COc1ccc(NC(=O)C(=O)NCCC2CCCCN2S(=O)(=O)c2cccs2)cc1 (centres undefined)	KB-3-1 tox 2.6µM, KB-V1 cytotox 1.8µM, SW480 rerep 4.5µM, MCF10A rereplic 2.1µM (no result: VP16 counter, RORg inh)
Cc1c(Cl)c(-c2n[nH]c(=S)n2CC(C)C)nn1C	KB-V1 cytotox inconclusive, VP16 counter inconclusive, RORg inh 12.6µM
CCc1nnc(NC(=O)c2cccc(S(=O)(=O)N3CCN(c4ccccc4)CC3)c2)s1	VP16 counter inconclusive, SW480 rerep inconclusive, RORg inh 13µM

Assay outcomes deposited in PubChem BioAssay by National Center for Advancing Translational Sciences (NCATS).
